Each sequence was assayed against SPOCK1 (assay: pooled miR-30 sensor sort-seq; sequence = guide strand). Details: shRNA.
Sequence ATATTCTAGGTCATCCAGCAGG has a sensor-assay potency score (higher = more potent) of -0.735. TTTGTCATCATCCTCATCCTCA showed a sensor-assay potency score (higher = more potent) of 0.0865. TCCAACTTGTTGAACATCCAGC showed a sensor-assay potency score (higher = more potent) of -1.54.

Each sequence was assayed against SPOPL in the same assay as above. Details: shRNA.
With AAATTTTACTACTTTAACCTGT the sensor-assay potency score (higher = more potent) was 0.191. With TTTACTACTTTAACCTGTGTGT the sensor-assay potency score (higher = more potent) was -0.00218. In the case of TGTCGAAGTACACTGCACCTAT, the sensor-assay potency score (higher = more potent) is reported as -0.0442. TTGAACTTTTTAACACTTCACC was tested, and the sensor-assay potency score (higher = more potent) was -1.27. TACTACTTTAACCTGTGTGTAA gave a sensor-assay potency score (higher = more potent) of -0.323. With TTCTTCGCACATGACCTTCAGC the sensor-assay potency score (higher = more potent) was -0.607. With TATTTGTATTAGTATGTCCTGA the sensor-assay potency score (higher = more potent) was -0.376. TTAACCTGTGTGTAACACCAGC was tested, and the sensor-assay potency score (higher = more potent) was -0.559. With TTTTGCTCGAACTTCACTTTTG the sensor-assay potency score (higher = more potent) was -1.29. TCGCACATGACCTTCAGCCGTT was tested, and the sensor-assay potency score (higher = more potent) was -0.42. Sequence TAAAAACTGGAGATCGAGCTGC has a sensor-assay potency score (higher = more potent) of 0.265. Sequence TGTAACACCAGCTTTCTGCTAT has a sensor-assay potency score (higher = more potent) of 0.257.
Further: reference of the scale not given here.
